These results are taken from PubChem BioAssay (Tox21).

Values joined by “and” are separate entries in the source; they are usually repeats but may differ in a detail not shown here. Identical values can stand only once. Results filed as inconclusive are left out. Active and inactive are the calls of the source. Unless noted, calls follow the shape of the dose curve; as a rule, active = well fitted curve in the direction sought with a large enough effect in the repeat runs; inconclusive = weak or mixed curves; inactive = no such curve, though single readings can be large; an effect the other way counts as inactive or inconclusive.

The nature of experiment [1]: A CellTox Green Cytotoxicity Assay to monitor cytotoxicity in HepG2 cells - 8 hour (AID 1224890). Also: nearly all actives have a fitted effect of over 45% in size. In outline: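 HepG2, 600 cells/well premixed w/ CellTox Green; 5 h settle, 37 C/5% CO2; pintool cpd add (DMSO); 37 C, 40 h; fluorescence read at 0, 8, 16, 24, 32, 40 h.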
The nature of experiment [2]: qHTS assay to identify small molecule antagonists of the estrogen receptor alpha (ER-alpha) signaling pathway using the BG1 cell line in the presence of 0.1 nM 17-beta-estradiol - cell viability counter screen (AID 1259241). Also: nearly all actives have a fitted effect of over 40% in size. The essentials:
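Cells were plated and left 24 hr, compounds in DMSO were pinned in, 17beta-estradiol was added to 0.1 nM final, and after 22 hr CellTiter-Fluor reagent was added for 30 min before fluorescence was read.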
On the technique in general: Quantitative high-throughput screening tests each substance at several concentrations.

A short description of experiment [3]: qHTS assay to identify small molecule antagonists of the androgen receptor (AR) signaling pathway using the MDA cell line in the presence of 0.5 nM R1881 - cell viability counter screen (AID 1259242). Also: nearly all actives have a fitted effect of over 45% in size. The essentials:
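Live-cell protease fluorescence, CellTiter-Fluor, 30 min at 37C. Cells: MDA-kb2, 3,000/well, preincubated 5 hr. Compounds plus 0.5 nM R1881 final, 16 hr, 37C, 0% CO2.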

The target in experiment [4] is Estrogen receptor (Homo sapiens) (UniProt P03372). In words: qHTS assay to identify small molecule antagonists of the estrogen receptor alpha (ER-alpha) signaling pathway using the BG1 cell line in the presence of 0.1 nM 17-beta-estradiol (AID 1259244). Also: nearly all actives have a fitted effect of over 50% in size. In outline: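 Luminescence after ONE-Glo (30 min, room temperature) measured ERE-luciferase activity in VM7Luc4E2 cells treated 22 h with compound and 0.1 nM final 17beta-estradiol as stimulator.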
Sequence of Estrogen receptor (Homo sapiens) (P03372 whole entry, looked up): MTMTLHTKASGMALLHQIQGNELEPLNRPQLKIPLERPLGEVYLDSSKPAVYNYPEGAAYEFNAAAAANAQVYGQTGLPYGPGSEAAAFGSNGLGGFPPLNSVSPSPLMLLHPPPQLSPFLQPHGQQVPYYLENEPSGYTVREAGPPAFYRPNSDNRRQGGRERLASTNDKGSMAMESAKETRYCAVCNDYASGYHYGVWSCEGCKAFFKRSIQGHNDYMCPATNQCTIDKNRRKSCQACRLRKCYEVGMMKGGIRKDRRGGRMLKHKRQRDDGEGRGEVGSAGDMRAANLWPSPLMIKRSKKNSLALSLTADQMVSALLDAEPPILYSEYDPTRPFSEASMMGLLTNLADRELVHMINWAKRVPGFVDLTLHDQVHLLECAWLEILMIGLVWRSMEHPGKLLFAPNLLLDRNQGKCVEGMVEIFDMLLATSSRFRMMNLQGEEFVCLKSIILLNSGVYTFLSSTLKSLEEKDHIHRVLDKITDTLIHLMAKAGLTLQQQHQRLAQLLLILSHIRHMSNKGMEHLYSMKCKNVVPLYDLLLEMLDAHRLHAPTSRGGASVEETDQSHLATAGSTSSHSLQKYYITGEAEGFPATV

The nature of experiment [5]: qHTS assay to identify small molecule HDAC inhibitors (AID 1259364). Also: potency is read from the fitted curve at half-maximal effect.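 Also: wild-type HCT-116 cells with endogenous class I/II HDAC activity; nearly all actives have a fitted effect of over 45% in size.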 In outline: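 HCT-116 (wild type), 1,500 cells/well, overnight; compound 2 hr 37C 5% CO2; HDAC-Glo I/II reagent 30 min RT; luminescence readout.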
Experiment [6] is described as follows: qHTS assay to identify small molecule HDAC inhibitors - cell viability counter screen (AID 1259365). Also: series mostly up to about 92 µM; nearly all actives have a fitted effect of over 50% in size. In outline: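 Counter screen in wild-type HCT-116 cells: compounds dissolved in DMSO are pin-transferred onto overnight-plated cells and left 2hr at 37C. ATP-based CellTiter-Glo luminescence then measures viable cells.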
The nature of experiment [7]: qHTS assay to identify small molecule agonists of the sonic hedgehog signaling (Shh) pathway - cell viability counter screen (AID 1259366). Also: nearly all actives have a fitted effect of over 50% in size. The essentials:
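Cells are plated at 2,000 per well and left 4hr at 37C, 5% CO2 before compound addition. After 23hr of treatment, CellTiter-Fluor reagent is added for 1hr at 37C and fluorescence is measured.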

Experiment [8] can be described thus: qHTS assay to identify small molecule antagonists of the sonic hedgehog signaling (Shh) pathway - cell viability counter screen (AID 1259367). Also: nearly all actives have a fitted effect of over 55% in size. The essentials:
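CellTiter-Fluor signal in conditioned medium-stimulated 3T3 Gli1-Luc cells, 23 hr compound exposure, 37C.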

The nature of experiment [9]: qHTS assay to identify small molecule agonists of the sonic hedgehog signaling (Shh) pathway (AID 1259368; calls by dose curve;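 also: NIH/3T3-derived 3T3Gli1-Luc cells carrying a stable Gli1-driven firefly luciferase reporter; series mostly up to about 92 µM; nearly all actives have a fitted effect of over 15% in size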). In outline: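 Read-out: firefly luciferase luminescence from a Gli1 response element reporter stably integrated in NIH/3T3-derived 3T3Gli1-Luc cells, measured 30 min at room temperature after reagent addition. Compound exposure lasted 24 hr at 37 C, 5% CO2.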
The nature of experiment [10]: qHTS assay to identify small molecule antagonists of the sonic hedgehog signaling (Shh) pathway (AID 1259369; calls by dose curve; also: nearly all actives have a fitted effect of over 45% in size). The essentials: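 Luminescence readout: firefly Luc under Gli1 response element in 3T3Gli1-Luc cells (NIH/3T3 clone). Antagonist mode, stimulation by conditioned medium; compound exposure 24hr at 37 C, 5% CO2.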
A short description of experiment [11]: qHTS assay to identify small molecule agonists of the androgen receptor (AR) signaling pathway in the presence of an antagonist - cell viability counter screen (AID 1259379).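 Also: MDA-kb2 human breast cancer cells carrying an MMTV luciferase reporter; series mostly up to about 92 µM; nearly all actives have a fitted effect of over 25% in size.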 In outline:
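Viability counter screen: CellTiter-Fluor fluorescence, measured in the same wells as the luciferase read-out. MDA-kb2 cells, 3,000/well, with nilutamide at 3.0uM final and compounds at 15 concentrations, 16 hr at 37C, 0% CO2.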

Experiment [12] is described as follows: qHTS assay to identify small molecule agonists of the estrogen receptor beta (ER-beta) signaling pathway - cell viability counter screen (AID 1259380). Also: nearly all actives have a fitted effect of over 30% in size. In outline:
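Luminescence read-out (CellTiter-Glo, 30 min, room temp) taken in the same wells as the beta-lactamase reporter assay; ER-beta-UAS-bla HEK293T cells exposed to DMSO-dissolved compounds for 16 hr at 37C in 2% charcoal-stripped FBS medium.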

The nature of experiment [13]: qHTS assay to identify small molecule antagonists of the estrogen receptor beta (ER-beta) signaling pathway - cell viability counter screen (AID 1259382).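 Also: HEK293T cells carrying ER-beta-UAS-bla reporter stimulated with estradiol; series mostly up to about 92 µM; nearly all actives have a fitted effect of over 55% in size.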 The essentials:
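Luminescent ATP read-out (CellTiter-Glo, 30 min, RT) taken in the same wells as the bla reporter assay. HEK293T ER-beta-UAS-bla cells in 2% charcoal-stripped FBS were exposed to compounds with 1nM E2 for 16 hr at 37C.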

The target in experiment [14] is Estrogen receptor (Homo sapiens) (UniProt P03372). Kind of experiment: qHTS assay to identify small molecule agonists of the estrogen receptor alpha (ER-alpha) signaling pathway in the presence of an antagonist (AID 1259383; calls by dose curve; also: top concentration of the series differs between compounds; nearly all actives have a fitted effect of over 15% in size). The essentials:
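Luciferase luminescence (ONE-Glo, 30min at room temperature) measured in VM7Luc4E2 cells after 22hr compound exposure at 15 concentrations, with 10.0nM ICI-182,780 final present; cells express endogenous ER-alpha and carry four EREs upstream of luciferase.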

Experiment [15] in a line: qHTS assay to identify small molecule agonists or antagonists of the thyroid stimulating hormone receptor (TSHR) signaling pathway - wild type cell line counter screen (AID 1259384; calls by dose curve). The essentials: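 Counter screen in untransfected Hek293: compounds (15-point titration, triplicate) plus phosphodiesterase inhibitor Ro20-1724 added after 18 h plating; 30 min RT. Intracellular cAMP via competitive d2/cryptate immunoassay, 1 h incubation.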

Experiment [16] is described as follows: qHTS assay to identify small molecule phospholipidosis (PLD) inducers (AID 1259344; active = well fitted curve in the direction sought with a large enough effect; an effect the other way counts as inactive or inconclusive). The essentials: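 Accumulated phospholipid, stained red by LipidTOX during 24 h compound treatment of HepG2 cells at 37 C, is quantified from images as pit number and intensity, normalised per cell using Hoechst-stained nuclei.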
Experiment [17] concerns the target Androgen receptor (Homo sapiens) (UniProt P10275). Kind of experiment: qHTS assay to identify small molecule antagonists of the androgen receptor (AR) signaling pathway using the MDA cell line in the presence of 0.5 nM R1881 (AID 1259243). Also: nearly all actives have a fitted effect of over 50% in size. In outline:
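MDA-kb2, MMTV-luc (AR/GR elements); 3,000 cells/well; cpd + 0.5 nM R1881 final; 16 hr 37C, 0% CO2; ONE-Glo 30 min RT; luminescence.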

For experiment [18] the target is unchanged. In words: qHTS assay to identify small molecule agonists of the androgen receptor (AR) signaling pathway in the presence of an antagonist (AID 1259381; calls by dose curve; also: nearly all actives have a fitted effect of over 15% in size). The essentials: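 Luciferase read-out (ONE-Glo, 30min room temperature) in MDA-kb2 MMTV-reporter cells; agonist mode run in presence of AR antagonist nilutamide, 3.0uM final. Compounds tested as 15-point series, 16hr exposure at 37C, 0% CO2.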

Experiment [19] concerns the target Estrogen receptor beta (Homo sapiens) (UniProt Q92731). Kind of experiment: qHTS assay to identify small molecule agonists of the estrogen receptor beta (ER-beta) signaling pathway (AID 1259377; active = well fitted activation curve with a large enough effect in the signal ratio in the repeat runs, not every such curve was filed as active; the % refers to the signal ratio). In outline: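 Agonist mode cell assay in GripTite HEK293T cells expressing an ER-beta fusion that drives beta-lactamase from an Upstream Activator Sequence; 16 hr compound exposure at 37C, then 2 h LiveBLAzer B/G FRET substrate at room temperature, fluorescence read-out.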

Experiment [20] has the same target. In words: qHTS assay to identify small molecule antagonists of the estrogen receptor beta (ER-beta) signaling pathway (AID 1259378; active = well fitted inhibition curve with a large enough effect in the signal ratio in the repeat runs, not every such curve was filed as active; the % refers to the signal ratio). In outline:
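Antagonist mode: compounds added to beta-lactamase reporter HEK293T ER-beta-UAS cells stimulated with E2 (1nM final), 16 hr at 37C. LiveBLAzer B/G FRET substrate, 2 hours room temperature, fluorescence read-out.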

Sequence of Androgen receptor (Homo sapiens) (P10275 whole entry, looked up): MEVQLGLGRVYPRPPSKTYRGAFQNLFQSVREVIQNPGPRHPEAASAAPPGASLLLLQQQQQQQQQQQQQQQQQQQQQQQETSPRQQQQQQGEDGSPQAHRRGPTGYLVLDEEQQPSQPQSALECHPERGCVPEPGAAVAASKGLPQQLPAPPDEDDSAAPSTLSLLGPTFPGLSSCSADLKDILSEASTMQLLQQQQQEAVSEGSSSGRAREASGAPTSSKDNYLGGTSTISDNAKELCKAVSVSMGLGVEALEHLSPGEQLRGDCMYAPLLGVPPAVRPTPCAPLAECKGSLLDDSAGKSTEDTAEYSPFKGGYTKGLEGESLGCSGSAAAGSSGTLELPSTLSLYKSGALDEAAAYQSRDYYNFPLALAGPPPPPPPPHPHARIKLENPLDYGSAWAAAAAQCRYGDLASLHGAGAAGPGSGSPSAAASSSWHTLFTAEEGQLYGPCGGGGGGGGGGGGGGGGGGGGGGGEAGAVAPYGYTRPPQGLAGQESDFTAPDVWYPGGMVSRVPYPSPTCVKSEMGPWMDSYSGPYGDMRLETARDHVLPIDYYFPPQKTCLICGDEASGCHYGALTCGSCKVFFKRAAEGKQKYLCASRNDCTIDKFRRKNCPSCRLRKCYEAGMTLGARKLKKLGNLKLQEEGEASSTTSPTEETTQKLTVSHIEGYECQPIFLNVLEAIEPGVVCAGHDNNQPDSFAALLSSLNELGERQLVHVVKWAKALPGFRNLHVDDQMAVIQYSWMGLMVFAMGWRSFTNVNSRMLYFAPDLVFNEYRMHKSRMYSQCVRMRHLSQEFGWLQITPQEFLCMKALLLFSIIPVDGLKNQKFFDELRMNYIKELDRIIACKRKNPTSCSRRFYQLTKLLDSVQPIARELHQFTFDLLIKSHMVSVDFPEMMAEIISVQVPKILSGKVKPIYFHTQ
Sequence of Estrogen receptor beta (Homo sapiens) (Q92731 whole entry, looked up, the tested form may be a part): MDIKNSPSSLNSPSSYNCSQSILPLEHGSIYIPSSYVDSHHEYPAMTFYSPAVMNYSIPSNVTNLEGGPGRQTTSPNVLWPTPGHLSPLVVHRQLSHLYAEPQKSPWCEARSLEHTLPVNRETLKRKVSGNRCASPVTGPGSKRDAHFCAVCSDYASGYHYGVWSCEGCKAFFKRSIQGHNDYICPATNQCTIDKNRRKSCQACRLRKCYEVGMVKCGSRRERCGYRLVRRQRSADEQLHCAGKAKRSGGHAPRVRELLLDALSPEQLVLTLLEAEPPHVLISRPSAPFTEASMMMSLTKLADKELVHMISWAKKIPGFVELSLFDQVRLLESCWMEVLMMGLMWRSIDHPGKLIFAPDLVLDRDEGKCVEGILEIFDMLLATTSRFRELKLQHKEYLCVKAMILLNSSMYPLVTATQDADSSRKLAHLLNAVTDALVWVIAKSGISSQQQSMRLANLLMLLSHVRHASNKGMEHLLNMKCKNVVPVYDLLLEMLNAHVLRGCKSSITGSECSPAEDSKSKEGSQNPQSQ

Turning to `CC(=O)c1ccc(O)cc1`, the molecule was classed as inactive in experiment [1], in experiment [6], in experiment [9], in experiment [13] and in experiment [15]. The Potency result in [2], in experiment [3], in experiment [4], in experiment [5], in experiment [7] and in [8] was “inactive” in each case. The Potency result in [10], in [11], in [12] and in [14] was “inactive” in each case.
In the case of `CC(C)CCCCCCCOC(=O)CCCCC(=O)OCCCCCCCC(C)C`, the molecule was classed as inactive in [1], in experiment [6], in experiment [9], in experiment [13] and in [15]. Moreover, the Potency result in experiment [2], in experiment [5], in experiment [7], in [8], in [10] and in [11] was “inactive” each time. Moreover, the Potency result in [12] was “inactive”.
For the molecule `O=C1C(c2[nH]c3ccccc3c2O)=Nc2ccccc21`, the outcome in experiment [1], in [16], in experiment [6], in [9], in experiment [13] and in [15] was inactive. Also, the Potency result in [2], in experiment [3], in [5], in [7], in [8] and in experiment [11] was “inactive” each time. In experiment [12], the Potency result is “inactive”.
As to `O=C(O)c1cc2ccccc2cc1O`, the call in [1], in experiment [6], in [9], in experiment [13] and in [15] was inactive. Also, the Potency result in experiment [2], in [17], in experiment [4], in experiment [7], in [8] and in experiment [10] was “inactive” throughout. The Potency result in experiment [11], in [12], in experiment [18] and in [14] was “inactive” each time. Further, in experiment [5], the Potency is 27.1 µM (active) and 24.3 µM (active).
For the molecule `c1ccc(Oc2ccccc2)cc1`, the molecule was called inactive in experiment [1], in experiment [6], in experiment [9], in experiment [13] and in experiment [15]. Moreover, the Potency entry in experiment [2], in experiment [3], in experiment [5], in [7], in [8] and in experiment [10] was “inactive” each time. Also, the Potency entry in experiment [19], in experiment [20], in [11] and in experiment [12] was “inactive” throughout.
Turning to `CCO[Si](CCC#N)(OCC)OCC`, the molecule was called inactive in [1], in experiment [6], in experiment [9] and in experiment [13]. Also, the Potency result in experiment [2], in experiment [4], in experiment [5], in experiment [7], in experiment [8] and in experiment [10] was “inactive” throughout. Besides, the Potency result in [19], in experiment [20], in experiment [11] and in experiment [12] was “inactive” in each case.
For `CC1(C)OC[C@@H]2O[C@@]3(C(=O)O)OC(C)(C)O[C@H]3[C@@H]2O1`, the result in experiment [1], in experiment [16], in [6], in experiment [9], in [13] and in [15] was inactive. In addition, the Potency result in experiment [2], in [5], in experiment [7], in experiment [8], in experiment [10] and in [19] was “inactive” in each case. In addition, the Potency result in experiment [20], in experiment [11] and in [12] was “inactive” in each case.
Turning to `C=CCc1ccc(OC)c(OC)c1`, the outcome in [1], in experiment [6], in [9], in experiment [13] and in experiment [15] was inactive. The Potency entry in [2], in [5], in experiment [7], in [8], in [10] and in experiment [19] was “inactive” throughout. Moreover, the Potency entry in [20], in [11] and in [12] was “inactive” throughout.
On to `COC(=O)CCCC(=O)OC`, for which the molecule was classed as inactive in [1], in experiment [6], in experiment [9], in experiment [13] and in experiment [15]. Also, the Potency result in experiment [2], in [3], in [5], in experiment [7], in experiment [8] and in [11] was “inactive” in each case. Further, the Potency result in [12] was “inactive”.
On to `CC(=O)CC(C)(C)O`, for which the result in experiment [1], in experiment [6], in experiment [9], in experiment [13] and in experiment [15] was inactive. Also, the Potency entry in experiment [2], in experiment [17], in [4], in experiment [5], in experiment [7] and in [8] was “inactive” in each case. Besides, the Potency result in [19], in [11], in experiment [12] and in experiment [18] was “inactive” throughout.
